# Unmarked numbers belong to inactive results. Results filed as inconclusive are left out. Where a call stands in place of a potency, no number is given. Activity calls are given as the source filed them. Calls follow the shape of the dose curve; as a rule, active = well fitted inhibition curve with a large enough effect; inconclusive = small, poorly fitted or top-dose-only effect; inactive = no such curve, though single readings can be large or run the other way.
# Tests used:
# [1] = qHTS assay for measurement of the activity of small molecule inhibitors on Zika virus induced Caspase-3 activity in human iPSC derived neural progenitor cells (hNPCs) (AID 1224857); also: nearly all actives have a fitted effect of over 65% in size; also: potency is read from the fitted curve at half-maximal effect
# Outline: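 Human iPSC-derived neural progenitor cells pretreated 1 hr with compounds, then infected with Zika virus (2 FFU/cell) for 6 hours at 37 C. Caspase-3/7 measured by Caspase-Glo luminescence; % inhibition calculated from induction scaled to uninfected (0%) and infected (100%) wells.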
# [2] = qHTS assay for measurement of the activity of small molecule inhibitors on Zika virus induced Caspase-3 activity in human astrocytoma cells (AID 1224859)
# Outline: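 SNB-19 astrocytoma cells, 250/well, pretreated 1 h with compounds, then Zika virus at 2 FFU/cell for 6 h at 37 C; Caspase-Glo 3/7 luminescence after 30 min; percent inhibition normalised to uninfected and infected controls.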
smiles,measurement,setting,value
CCCCCCCCCCCCCCCCCCN(CCCCCCCCCCCCCCCCCC)CCCN(CCO)CCO,Potency,[1],inactive
CC(C)NC[C@H](O)COc1cccc2[nH]ccc12,Potency,[1],inactive
same,Potency,[2],inactive
S=c1[nH]c(-c2ccccc2)cn1-c1ccccc1,Potency,[1],inactive
COc1cc(OC)cc(-c2cc3cnc(N)nc3nc2NC(=O)NC(C)(C)C)c1,Potency,[1],inactive
O=C(CCSCc1ccco1)NNC(=O)N1Cc2ccccc2Oc2ccc(Cl)cc21,Potency,[1],inactive
O=C(Nc1ccccc1)c1cc([N+](=O)[O-])ccc1Cl,Potency,[1],inactive
same,Potency,[2],inactive
OC[C@H]1O[C@@H](n2cnc3c(NC4CCCC4)ncnc32)[C@H](O)C1O (some centres undefined),Potency,[1],inactive
O=c1cc(-c2ccccc2)oc2c(O)c(O)ccc12,Potency,[1],inactive
NS(=O)(=O)c1ccc(-n2nc(C(F)(F)F)cc2-c2ccc(Cl)cc2)cc1,Potency,[1],inactive
O=C1NCc2c1c1c3ccccc3[nH]c1c1[nH]c3ccccc3c21,Potency,[1],inactive
Cn1ncc(S(=O)(=O)Cc2ccccc2)c(Br)c1=O,Potency,[1],inactive
same,Potency,[2],inactive
CC1(C)CCC=[N+]1[O-],Potency,[1],inactive
same,Potency,[2],inactive
O=[N+]([O-])c1ccc(CSc2ncnc3c2ncn3[C@@H]2O[C@H](CO)C(O)[C@H]2O)cc1 (some centres undefined),Potency,[1],inactive
COc1ccccc1CNCCCCCCNCCCCCCCCNCCCCCCNCc1ccccc1OC,Potency,[1],inactive
same,Potency,[2],inactive
CNC(=O)[C@H]1O[C@@H](n2cnc3c(NCc4cccc(I)c4)ncnc32)[C@H](O)C1O (some centres undefined),Potency,[1],inactive
CCNc1nc2c(ncn2[C@H]2C[C@H](O)[C@@H](CO)O2)c(=O)[nH]1,Potency,[1],inactive
Nc1nc2ccc(Cl)cc2n2c(-c3ccccc3)nnc12,Potency,[1],inactive
CN1C2CC(OC(=O)[C@H](CO)c3ccccc3)CC1C1OC12 (some centres undefined),Potency,[1],inactive
same,Potency,[2],inactive
Nc1ccn([C@@H]2O[C@H](CO)[C@@H](O)[C@@H]2O)c(=O)n1,Potency,[1],inactive
CC(C)(C)c1nnc(NS(=O)(=O)c2ccc(N)cc2)s1,Potency,[1],inactive
COc1ccc(-c2cc(=O)c3c(O)c(OC)c(OC)cc3o2)cc1O,Potency,[1],inactive
NCC1OC(OC2C(O)[C@@H](OC3C(O)C(N)CC(N)C3OC3OC(CO)C(O)C(O)C3N)O[C@@H]2CO)C(N)C(O)C1O (some centres undefined),Potency,[1],inactive
Brc1cc2c(cc1[C@H]1Nc3ccccc3[C@H]3C=CC[C@H]31)OCO2,Potency,[1],inactive
O=C(O)Cc1cccc(-c2cc(CCCCCCc3ccc(O[C@H]4O[C@H](CO)[C@@H](O)[C@H](O)[C@@H]4O)c(-c4cccc(CC(=O)O)c4)c3)ccc2O[C@H]2O[C@H](CO)[C@@H](O)[C@H](O)[C@@H]2O)c1,"activity change, negative = inhibition",[1],14.4% [at 0.568 µM]
OC[C@H]1O[C@@H](n2cnc3c(NC4CCCCC4)ncnc32)[C@H](O)[C@@H]1O,Potency,[1],inactive
same,Potency,[2],inactive
NC(=O)C1=CN(C2OC(COP(=O)(O)OP(=O)(O)OC[C@H]3O[C@@H](n4cnc5c(N)ncnc54)[C@H](OP(=O)(O)O)C3O)C(O)C2O)C=CC1 (some centres undefined),Potency,[1],inactive
O=C(O)c1cc([N+](=O)[O-])ccc1NCCCc1ccccc1,Potency,[1],10 µM (active)
CC(C)NC[C@@H](O)c1ccc(O)c(O)c1,Potency,[1],inactive
CN1CCc2ccccc2Cc2[nH]c3ccccc3c2CC1,Potency,[1],inactive
same,Potency,[2],inactive
Cc1ccc(O)c(N=Nc2ccccc2)n1,Potency,[1],0.891 µM (active)
CCN(CC)CCCCNc1ncc2cc(-c3c(Cl)cccc3Cl)c(NC(=O)NC(C)(C)C)nc2n1,Potency,[1],inactive
Nc1nc(Nc2ccccc2)nc2c1ncn2[C@@H]1O[C@H](CO)C(O)[C@H]1O (some centres undefined),Potency,[1],inactive
CNC(=O)c1c(I)c(NC(=O)CCCCC(=O)Nc2c(I)c(C(=O)O)c(I)c(C(=O)NC)c2I)c(I)c(C(=O)O)c1I,Potency,[1],inactive
O=[N+]([O-])c1ccc(CNc2nc(NCc3cccc(C(F)(F)F)c3)nc3nc[nH]c23)cc1,Potency,[1],inactive
CN1[C@@H](CC(=O)c2ccccc2)CCC[C@H]1C[C@H](O)c1ccccc1,Potency,[1],inactive
CCCCC#Cc1nc(NC)c2ncn([C@@H]3O[C@H](CO)[C@@H](O)C3O)c2n1 (some centres undefined),Potency,[1],inactive
CC[C@H]1OC(=O)[C@H](C)[C@@H](O[C@H]2C[C@@](C)(OC)[C@@H](O)[C@H](C)O2)[C@H](C)[C@@H](O[C@@H]2O[C@H](C)C[C@H](NC)[C@H]2O)[C@](C)(O)C[C@@H](C)CN(C)[C@H](C)[C@@H](O)[C@]1(C)O,Potency,[1],inactive
N[C@H](CCCP(=O)(O)O)C(=O)O,Potency,[1],inactive
CC(C)(NS(=O)(=O)c1ccc(Oc2ccc(F)cc2)cc1)C(=O)NO,Potency,[1],inactive
NC[C@H]1O[C@@H](n2cnc3c(N)ncnc32)[C@H](O)[C@@H]1O,Potency,[1],inactive
same,Potency,[2],inactive

# — PubChem BioAssay (NCATS)
